Data: PubChem BioAssay (EPA / NIEHS)
Activity calls are given as the source filed them. Rule for the calls: active = hit-call score of the fitted dose curve at least 0.9, where 1 is the maximum; inactive = score below 0.9.

Columns and labels:
[1] = read-out: Cytochrome P450 (CYP1A1), CYP1A1 (gene 1543); test: LTEA_HepaRG_CYP1A1: Life Technologies and Expression Analysis (LTEA) Assay for Cytochrome P450 (CYP1A1) using HepaRG (AID 2283454); details: mRNA level, 48 h; actives raise or lower the signal
Summary of the method: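 HepaRG, 48 h post-plating switched to serum-free induction medium; 8-pt conc-response (top 100 uM, half-log, 0.5% DMSO), duplicates, 48 h. Lysis in RLT, TaqMan qRT-PCR for CYP1A1; gain or loss vs DMSO.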

[2] = read-out: CFLAR gene, CFLAR (gene 8837); test: LTEA_HepaRG_CFLAR: Life Technologies and Expression Analysis (LTEA) Assay for CFLAR gene using HepaRG (AID 2283455); details: mRNA level, 48 h; actives raise or lower the signal
Summary of the method: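 Differentiated HepaRG cells in serum-free induction medium were exposed 48 h in duplicate to eight half-log concentrations up to 100 uM in 0.5% DMSO; mRNA measured by TaqMan qRT-PCR, normalized to ACTB, GAPDH, POLR2A; bidirectional fitting versus DMSO.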

[3] = read-out: Forkhead box O1 (FOXO1), FOXO1 (gene 2308); test: LTEA_HepaRG_FOXO1: Life Technologies and Expression Analysis (LTEA) Assay for Forkhead box O1 (FOXO1) using HepaRG (AID 2283456); details: mRNA level, 48 h; actives raise or lower the signal
Summary of the method: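 Differentiated HepaRG cells, in serum-free induction medium with 0.5% DMSO, exposed 48 h in duplicate to 8-point half-log series from 100 uM. FOXO1 mRNA measured by TaqMan qRT-PCR, normalized to ACTB, GAPDH, POLR2A; bidirectional fit versus DMSO.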

[4] = read-out: growth arrest and DNA damage 45 (GADD45A), GADD45A (gene 1647); test: LTEA_HepaRG_GADD45A: Life Technologies and Expression Analysis (LTEA) Assay for growth arrest and DNA damage 45 (GADD45A) using HepaRG (AID 2283458); details: mRNA level, 48 h; actives raise or lower the signal
Summary of the method: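 Differentiated HepaRG cells were exposed in duplicate for 48 h in serum-free induction medium to 8-point half-log concentrations up to 100 uM in 0.5% DMSO. GADD45A mRNA was measured by TaqMan qRT-PCR, normalized to ACTB, GAPDH and POLR2A, with bidirectional fitting versus DMSO.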

[5] = read-out: Forkhead box O3 (FOXO3), FOXO3 (gene 2309); test: LTEA_HepaRG_FOXO3: Life Technologies and Expression Analysis (LTEA) Assay for Forkhead box O3 (FOXO3) using HepaRG (AID 2283459); details: mRNA level, 48 h; actives raise or lower the signal
Summary of the method: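 Differentiated human HepaRG cells, 48 h post-plating, exposed in duplicate for 48 h in serum-free induction medium; 8-point half-log series from 100 uM in 0.5% DMSO. FOXO3 mRNA by TaqMan qRT-PCR, normalized to ACTB/GAPDH/POLR2A; bidirectional fit versus DMSO.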

[6] = read-out: ABC Transporter (ABCB1), ABCB1 (gene 5243); test: LTEA_HepaRG_ABCB1: Life Technologies and Expression Analysis (LTEA) Assay for ABC Transporter (ABCB1) using HepaRG (AID 2283460); details: mRNA level, 48 h; actives raise or lower the signal
Summary of the method: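 HepaRG cells exposed in duplicate for 48 h in serum-free induction medium to eight half-log concentrations up to 100 uM in 0.5% DMSO. ABCB1 mRNA quantified by qRT-PCR, normalised to ACTB, GAPDH and POLR2A; fitted bidirectionally versus DMSO.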

[7] = read-out: growth arrest and DNA damage 45 (GADD45B), GADD45B (gene 4616); test: LTEA_HepaRG_GADD45B: Life Technologies and Expression Analysis (LTEA) Assay for growth arrest and DNA damage 45 (GADD45B) using HepaRG (AID 2283461); details: mRNA level, 48 h; actives raise or lower the signal
Summary of the method: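 HepaRG, ~100,000 cells/well, 48 h plating; serum-free induction medium; cpd 100 uM top, half-log x8, 0.5% DMSO, duplicate, 48 h; lysis in RLT, RNA isolation, qRT-PCR; norm ACTB/GAPDH/POLR2A; bidirectional fit vs DMSO.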

[8] = read-out: ABC Transporter (ABCC3), ABCC3 (gene 8714); test: LTEA_HepaRG_ABCC3: Life Technologies and Expression Analysis (LTEA) Assay for ABC Transporter (ABCC3) using HepaRG (AID 2283462); details: mRNA level, 48 h; actives raise or lower the signal
Summary of the method: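 Human HepaRG, 48 h dosing, 8-pt half-log series from 100 uM, 0.5% DMSO vehicle, duplicates. ABCC3 mRNA by TaqMan qRT-PCR, housekeeping-normalized; bidirectional curve fit vs DMSO.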

[9] = read-out: ABC Transporter (ABCB11), ABCB11 (gene 8647); test: LTEA_HepaRG_ABCB11: Life Technologies and Expression Analysis (LTEA) Assay for ABC Transporter (ABCB11) using HepaRG (AID 2283463); details: mRNA level, 48 h; actives raise or lower the signal
Summary of the method: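 Differentiated human HepaRG cells in serum-free induction medium, dosed in duplicate for 48 h. Eight-point half-log series from 100 uM in 0.5% DMSO; ABCB11 mRNA by qRT-PCR, normalized to ACTB, GAPDH, POLR2A, fitted bidirectionally versus DMSO.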

[10] = CEETOX_H295R_TESTO: CeeTox H295R High-throughput Steroidogenesis Assay for Testosterone (TESTO) (AID 2283457); details: actives raise or lower the signal
Procedure: CEETOX_H295R is a cell-based, multiplexed-readout assay that uses H295R, a human adrenal gland cell line, with measurements taken at 48 hours after chemical dosing in a 96-well plate.CEETOX_H295R_TESTO is one of 23 assay component(s) measured or calculated from the CEETOX_H295R assay. It is designed to make measurements of hormone induction, a form of inducible reporter, as detected with […] by HPLC-MS-MS technology.Data from the assay component CEETOX_H295R_TESTO was analyzed into 1 assay endpoint. This assay endpoint, CEETOX_H295R_TESTO, was analyzed with bidirectional fitting relative to DMSO as the negative control and baseline of activity. Using a type of inducible reporter, gain or loss-of-signal activity using HPLC-MS-MS was used to understand synthesis of Testosterone in H295R cell line at 48hr of chemical exposure. To generalize the intended target to other relatable targets, this assay endpoint is annotated to the steroid hormone intended target family, where the subfamily is androgens.
Cell culture and media preparation procedures were conducted in accordance with OECD Test No. 456 guidelines, with minor modifications. H295R cells (ATCC CRL-2128) were expanded for 5 passages and frozen in batches in liquid nitrogen. Prior to the steroidogenesis assay, H295R cells were thawed and passed at least 4 times. The maximum passage was 10. Cells were maintained in a 1:1 mixture of DMEM/F12 supplemented with 5ml/L ITS+ Premix (BD Bioscience) and 12.5 ml/L Nu-Serum (BD Bioscience). After seeding cells into 96-well plates at 50-60% confluency, cells were allowed to adhere overnight. […] Test chemicals were incubated for 48 hours, then the medium was removed and split into 2 vials containing approximately 75uL each, and stored at -80 C prior to hormone analysis. For steroid quantification, media samples were shipped to OpAns, LLC (Durham, NC) on dry ice, and samples were thawed to room temperature prior to liquid-liquid extraction. Steroid hormones were extracted from media samples using methyl tertbutyl ether (MTBE). An extra derivatization with dansyl chloride was included for estrogen (estrone and estradiol) detection only. Steroid hormones were separated by HPLC, eluted using a reverse phase C18 gradient with electrospray positive ionization, followed by quantification by tandem mass spectrometry (MS/MS). Data were acquired on a MassHunter Workstation Acquisition version B03.01 (Agilent Technologies, Inc.) and processed using MassHunter Quantitative Analysis for QQQ. Accuracy was determined for each hormone analyte from 3 standards to determine upper and lower limits of quantification (ULOQ and LLOQ, respectively) using a 7-point standard curve. Precision and accuracy of the extraction and quantification methods were calculated as the percent relative standard deviation (%RSD) of the spiked standards and percent spiked standard recovered, respectively. […] Test medium was removed following chemical exposure, and cell viability was evaluated in the same wells by MTT. […] Absorbance was read at 570 and 650nm using a Packard Fusion microplate reader. Background correction of absorbance units was used to determine percent change relative to controls. […] When a test chemical reduced cell viability to 20% - 70%, the test chemical was diluted 10-fold and re-evaluated, but if cell viability was <20%, then the test chemical was diluted 100-fold and re-evaluated. […]

Measured: AC50

CCCCCCCCCCCCCCO
active: [1] 50 µM
not listed: [10]
inactive: all other assays above

O=C(O)c1cccc(C(=O)O)c1
active: [1] 50 µM
not listed: [10]
inactive: all other assays above

Cc1nc(-c2ccccn2)ncc1C(=O)Nn1cc(C)c2cc(F)ccc21
active: [1] 18.6 µM | [6] 2.77 µM | [9] 50 µM
not listed: [10]
inactive: all other assays above

Cc1nccn1-c1ccc(Sc2cccc(C3(C(N)=O)CCOCC3)c2)cc1
inactive: [1] | [5]
active: [2] 28.3 µM | [3] 9.73 µM | [4] 10.9 µM | [6] 21 µM | [7] 27.3 µM | [8] 3.65 µM | [9] 9.74 µM

c1ccc2cc3ccccc3cc2c1
active: [1] 10.5 µM | [9] 71.7 µM
not listed: [10]
inactive: all other assays above

Nc1ccn([C@@H]2O[C@H](CO)[C@@H](O)[C@@H]2O)c(=O)n1
active: [1] 77.3 µM
not listed: [10]
inactive: all other assays above

C=CN1CCCC1=O
active: [1] 50 µM
not listed: [10]
inactive: all other assays above

C=CCc1cc(S(=O)(=O)c2ccc(O)c(CC=C)c2)ccc1O
active: [3] 79.6 µM | [5] 84.9 µM | [6] 89.1 µM | [9] 81.6 µM
inactive: all other assays above

OCc1ccccc1
not listed: [10]
inactive: all other assays above

O=S1(=O)CCCO1
not listed: [10]
inactive: all other assays above

CC(C)c1nnc2ccc(-c3ocnc3-c3cc(F)ccc3F)cn12
active: [1] 29.9 µM | [8] 50 µM | [9] 81 µM
not listed: [10]
inactive: all other assays above

CC1(C)C(=O)N(Cl)C(=O)N1Cl
active: [1] 50 µM
not listed: [10]
inactive: all other assays above

CCc1ccc(O)c(C(C)(C)C)c1
active: [1] 50 µM
not listed: [10]
inactive: all other assays above

O=S(=O)(O)c1ccc(N=Nc2c(O)ccc3cc(S(=O)(=O)O)ccc23)cc1
active: [1] 50 µM
not listed: [10]
inactive: all other assays above

OCCOCCOCCO
active: [1] 84.1 µM | [6] 0.115 µM
not listed: [10]
inactive: all other assays above

CC(C)CC(C)O (centres undefined)
active: [1] 50 µM
not listed: [10]
inactive: all other assays above

O=C1CN(N=Cc2ccc([N+](=O)[O-])o2)C(=O)N1
active: [4] 80.7 µM | [9] 27.7 µM
not listed: [10]
inactive: all other assays above
